In PubChem BioAssay (EPA / NIEHS):
Records with an inconclusive call do not appear. Calls of active or inactive are those of the source. How the source made its calls: active means hit-call score of the fitted dose curve at least 0.9, where 1 is the maximum; inconclusive means response in the unintended direction; inactive means score below 0.9.

What follows are molecules tested on alkyl and aryl transferase (GSTA2), GSTA2 (gene 2939) (assay: CLD_GSTA2_6hr: CellzDirect (CLD) Gene Expression Assay for alkyl and aryl transferase (GSTA2) at 6 hours (AID 2283666)).
Description: CLD_6hr is a cell-based, multiplexed-readout assay that uses hepatocyte, a human liver primary cell, with measurements taken at 6 hours after chemical dosing in a 96-well plate.CLD_GSTA2_6hr is one of 16 assay component(s) measured or calculated from the CLD_6hr assay. It is designed to make measurements of mRNA induction, a form of inducible reporter, as detected with chemiluminescence signals by Quantitative Nuclease Protection Assay (qNPA) technology.Data from the assay component CLD_GSTA2_6hr was analyzed at the endpoint, CLD_GSTA2_6hr, in the positive analysis fitting direction relative to DMSO as the negative control and baseline of activity. Using a type of inducible reporter, gain-of-signal activity can be used to understand changes in the reporter gene as they relate to the gene GSTA2. Furthermore, this assay endpoint can be referred to as a primary readout. To generalize the intended target to other relatable targets, this assay endpoint is annotated to the transferase intended target family, where subfamily is alkyl and aryl transferase.
Human hepatocyte cultures were treated daily for two consecutive days with fresh dosing solutions containing appropriate concentrations of the 320 ToxCast chemicals (chemical identities were blinded to CellzDirect and other ToxCast collaborators), vehicle control (0.2% DMSO), and positive control inducers as summarized in Table 1. Due to the large number of treatment groups and chemicals examined, the ToxCast chemicals were divided into two groups (spanning two independent cultures of hepatocytes from separate donor preparations (Hu778: ToxCast plates 1 and 2; Hu776: ToxCast plates 3 and 4). Each preparation of human hepatocyte cultures was treated with respective vehicle control, medium only control, set of six positive controls/reference chemicals for the five hepatic receptor pathways, and a subset of eight of the ToxCast chemicals (indoxacarb, pyrithiobac-sodium, norflurazon, cyhalofop-butyl, methomyl, thiram, acetochlor, and propiconazole). These replicate data, coupled with internal replicates designed within the blinded ToxCast chemical library, provided additional data to evaluate interindividual differences between hepatocyte preparations and their potential impact on chemical profiles.Cell morphology and integrity were evaluated using phase-contrast microscopy as an indicator of hepatocyte cell health (Tyson & Green, 1987). Cultures for each treatment group (i.e., media, vehicle [0.2% DMSO], positive control inducers [multiple concentrations], and the ToxCast chemicals [multiple concentrations]) were observed and cell morphology was assessed relative to vehicle control cultures at each harvest time point (0, 6, 24, or 48 h). […] Images were evaluated at the conclusion of the study to assess changes in cell integrity and account for the effects of chemical exposure on uncharacteristic changes in concentration-dependent gene expression profiles. The results from these determinations of apparent cytotoxicity were annotated (yes/no) alongside the corresponding qNPA data for reference.At the conclusion of each treatment period, hepatocyte cultures (96-well) were washed with 1 volume of HBSS, lysed by addition of 25 ul ArrayPlate lysis buffer (HTG, Tucson, AZ), and 70 ul/well of Denaturation Oil, denatured by incubation at 95C for 10 min, and frozen at approximately -70C until analysis by nuclease protection assay (qNPA) (Roberts et al., 2007). For qNPA analysis, cell lysates were thawed at 50C for approximately 30 min, qNPA probes were added, and samples were incubated at 95C for 10 min to begin the detection process by denaturing the target RNA, dissociating the duplexes and secondary structure hybridization. At the conclusion of the hybridization period, S1 nuclease reagent was added to each sample to digest all nonprotected nucleotides at 50C for 60-90 min. […]

Row | Compound | outcome
1 | N#CN=C1SCCN1Cc1ccc(Cl)nc1 | inactive
2 | CC1(C)CON(Cc2ccccc2Cl)C1=O | inactive
3 | O=C1C2CC=CCC2C(=O)N1SC(Cl)(Cl)Cl (stereo not given) | inactive
4 | CCOc1cc(C(C)(C)C)ccc1C1COC(c2c(F)cccc2F)=N1 (stereo not given) | inactive
5 | COC(=O)c1c(C(F)F)nc(C(F)(F)F)c(C2=NCCS2)c1CC(C)C | inactive
6 | Cc1cnc(C2=NC(C)(C(C)C)C(=O)N2)c(C(=O)O)c1 (stereo not given) | inactive
7 | N#Cc1c(Cl)cccc1Cl | inactive
8 | CC(C)N1C(=O)N(c2ccccc2)CSC1=NC(C)(C)C | inactive
9 | O=P(O)(O)CCCl | inactive
10 | COc1cc(Cl)c(OC)cc1Cl | inactive
11 | CCNP(=S)(OC)O/C(C)=C/C(=O)OC(C)C (stereo not given) | inactive
12 | COP(=S)(OC)SCn1nnc2ccccc2c1=O | inactive
13 | O=c1n(Cl)c(=O)n(Cl)c(=O)n1Cl | inactive
14 | COCc1cnc(C2=NC(C)(C(C)C)C(=O)N2)c(C(=O)O)c1 (stereo not given) | inactive
15 | Cc1nc(N(C)C)nc(OC(=O)N(C)C)c1C | inactive
16 | COCC(C)N(C(=O)CCl)c1c(C)csc1C (stereo not given) | inactive
17 | CCOc1nc(C(Cl)(Cl)Cl)ns1 | inactive
18 | COC(=O)NS(=O)(=O)c1ccc(N)cc1 | inactive
19 | CCNC(=O)NC(=O)C(C#N)=NOC | inactive
20 | Cc1ccc(N=CN(C)C=Nc2ccc(C)cc2C)c(C)c1 | inactive

Row | Compound | outcome
21 | CSC(=O)c1c(C(F)F)nc(C(F)(F)F)c(C(=O)SC)c1CC(C)C | inactive
22 | CC(C)(C)C(=O)C(Oc1ccc(Cl)cc1)n1cncn1 (stereo not given) | inactive
23 | CC(C)C1(C)N=C(c2ncccc2C(=O)O)NC1=O (stereo not given) | inactive
24 | CCOP(=O)(OCC)Oc1nc(Cl)c(Cl)cc1Cl | inactive
25 | CNC(=O)N(C)c1nnc(C(C)(C)C)s1 | inactive
26 | COP(=S)(OC)Oc1ccc([N+](=O)[O-])c(C)c1 | inactive
27 | CC1(C)C(C=C(Cl)Cl)C1C(=O)OC(C#N)c1cccc(Oc2ccccc2)c1 (stereo not given) | inactive
28 | COCC(=O)N(c1c(C)cccc1C)C(C)C(=O)OC (stereo not given) | inactive
29 | Nc1c(Cl)c(Cl)nc(C(=O)O)c1Cl | inactive
30 | C=CCOC(=O)C(C)(C)OC(=O)c1cc(-n2c(=O)cc(C(F)(F)F)n(C)c2=O)ccc1Cl | inactive
31 | Clc1cccc(C(Cl)(Cl)Cl)n1 | inactive
32 | CC1(C)CCC(=Cc2ccc(Cl)cc2)C1(O)Cn1cncn1 (stereo not given) | inactive
33 | CO/N=C(/C1=NOCCO1)c1ccccc1Oc1ncnc(Oc2ccccc2Cl)c1F | inactive
34 | CC(C)N1C(=O)c2ccccc2NS1(=O)=O | inactive
35 | COC(=O)N(C(=O)N1CO[C@@]2(C(=O)OC)Cc3cc(Cl)ccc3C2=N1)c1ccc(OC(F)(F)F)cc1 | inactive
36 | C=C(C)CN(CC)c1c([N+](=O)[O-])cc(C(F)(F)F)cc1[N+](=O)[O-] | inactive
37 | COP(=O)(OC)O/C(C)=C/C(=O)N(C)C | inactive
38 | CS(=O)(=O)c1ccc(C(=O)C2C(=O)CCCC2=O)c([N+](=O)[O-])c1 | inactive
39 | CC(C)Oc1cccc(NC(=O)c2ccccc2C(F)(F)F)c1 | inactive
40 | CCOP(=S)(OCC)Oc1nc(Cl)n(C(C)C)n1 | inactive
